In all, about 220,000 compounds went through this assay and about 910 (0.41%) were called active. The list comes from a sample in which actives are over-represented; it also holds similar structures and randomly drawn compounds. Potency and affinity values are given separately. Unmarked numbers belong to inactive results.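 Rule for the calls: active = primary inhibition above the hit cutoff, then over 50% inhibition at one or more dose response concentrations (cut at about 23% in these data, passing the limit was not always enough); inconclusive = conflicting primary data, or primary hits not chosen for dose response; inactive = low primary inhibition, or under 50% at every dose.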
What follows are compounds tested against Aminopeptidase N (Plasmodium falciparum (isolate 3D7)) (UniProt O96935) (assay: malaria alanyl aminopeptidase activity blockers – biochemical, fluorogenic H-Leu-NHMec substrate, 1536-well (AID 1445;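 note: plate controls were DMSO full reaction for no effect and no enzyme background for full effect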)). Conditions: recombinant M1AAP, H-Leu-NHMec fluorogenic kinetic assay; at 30 µM, stronger effect = higher value unless noted.
Sequence of Aminopeptidase N (Plasmodium falciparum (isolate 3D7)) (O96935 whole entry, looked up): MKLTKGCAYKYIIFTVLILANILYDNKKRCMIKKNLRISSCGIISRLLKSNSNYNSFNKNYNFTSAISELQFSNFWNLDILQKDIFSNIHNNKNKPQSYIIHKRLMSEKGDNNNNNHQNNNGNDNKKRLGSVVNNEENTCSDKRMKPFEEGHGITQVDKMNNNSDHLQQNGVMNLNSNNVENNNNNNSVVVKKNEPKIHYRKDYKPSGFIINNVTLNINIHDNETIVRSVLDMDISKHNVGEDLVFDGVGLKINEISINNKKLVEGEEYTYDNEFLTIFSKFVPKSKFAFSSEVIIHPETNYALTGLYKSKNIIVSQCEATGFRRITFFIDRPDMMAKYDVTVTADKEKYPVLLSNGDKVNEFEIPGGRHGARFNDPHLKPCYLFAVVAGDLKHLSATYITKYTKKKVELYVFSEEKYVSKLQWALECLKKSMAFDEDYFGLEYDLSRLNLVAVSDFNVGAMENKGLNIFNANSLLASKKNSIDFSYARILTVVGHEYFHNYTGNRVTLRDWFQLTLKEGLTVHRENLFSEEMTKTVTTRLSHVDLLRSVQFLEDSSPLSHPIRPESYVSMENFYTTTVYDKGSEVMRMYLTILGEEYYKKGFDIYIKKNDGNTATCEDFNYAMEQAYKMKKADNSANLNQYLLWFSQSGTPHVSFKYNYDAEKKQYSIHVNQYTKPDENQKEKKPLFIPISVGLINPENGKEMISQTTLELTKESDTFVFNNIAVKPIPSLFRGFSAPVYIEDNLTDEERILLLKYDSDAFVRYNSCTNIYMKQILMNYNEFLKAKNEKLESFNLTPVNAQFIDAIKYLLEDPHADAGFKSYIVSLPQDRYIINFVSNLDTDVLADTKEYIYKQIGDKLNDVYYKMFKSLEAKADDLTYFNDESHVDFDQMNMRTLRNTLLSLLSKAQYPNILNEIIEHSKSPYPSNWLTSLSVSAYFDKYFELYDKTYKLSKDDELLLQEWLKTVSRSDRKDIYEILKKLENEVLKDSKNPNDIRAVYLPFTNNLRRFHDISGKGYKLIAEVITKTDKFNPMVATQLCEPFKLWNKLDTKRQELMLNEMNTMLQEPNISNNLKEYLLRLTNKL

SMILES | inhibition
COc1ccc(Cl)cc1C(=O)NNC(=O)c1nc2nc(C)cc(C)n2n1 | 0.99%
O=C(CSc1nc2ccccc2c(=O)n1-c1ccccc1)c1c[nH]c2ccccc12 | 1.41%
O=C(NCc1ccccc1)c1ccc2c(c1)C(=O)N(Cc1ccncc1)C2=O | -0.3%
CN(C(=O)c1c[nH]c(=O)cc1C(F)(F)F)c1ccc(Cl)c(Cl)c1 | -1.25%
CCCCOC(=O)Nc1nnc(CCOCC)s1 | 2.38%
O=C(CSc1ccc(-c2ccc(F)cc2)nn1)NCCc1ccccc1 | -0.33%
CCC(=O)Nc1ccc(S(=O)(=O)Nc2cc(C)on2)cc1 | -4.75%
CCn1nnnc1SCC(=O)Nc1ccc(OCc2ccccc2)cc1 | 7.63%
O=C(NC(Cc1ccccc1)C(=O)O)c1ccc(S(=O)(=O)N2CCOCC2)cc1 (stereo unspecified) | -4.36%
CCOc1ccc(NC(=O)c2ccccc2OC)cc1 | 5.95%
Cn1c(=O)c2nc(Cl)c(-c3ccccc3)nc2n(C)c1=O | 4.55%
O=C(CCNC(=O)c1ccccc1Cl)Nc1ccc(S(=O)(=O)Nc2ncccn2)cc1 | -2.53%
CCOc1ccccc1CN1CCN(Cc2[nH]c3ccccc3c2C)CC1CCO (stereo unspecified) | -0.18%
CCN(CC)CCOC(=O)c1cccc2c1-c1ccccc1C2O (stereo unspecified) | 1.02%
COC(=O)C(=C/C(C)=C/c1cccs1)C(=O)OC | 13.8%
CCOC(=O)c1ccc(NC(=O)CNS(=O)(=O)c2ccccc2)cc1 | 2.05%
Cc1cc2cc(CN(Cc3ccco3)S(=O)(=O)c3c(C)ccc4nsnc34)c(=O)[nH]c2cc1C | 12.1%
CCCCN(CC)C(=O)c1cc2cc3ccc(OC)cc3nc2o1 | 13.7%
O=C(COc1ccc(Cl)cc1)NNC(=O)C(=O)N1CCCCC1 | 32.2%
Cc1ccc(N2CC(C(=O)Nc3cccc(F)c3)CC2=O)cc1 (stereo unspecified) | 2.83%
O=C(Nn1c(-c2ccccc2)nc2ccccc2c1=O)C1CCC1 | 8.13%
CCOC(=O)C1=C(C)NC2=C(C(=O)CCC2)C1c1ccc(O)c(OCC)c1 (stereo unspecified) | -7%
C=CCNC(NC(=O)c1ccccc1)(C(=O)OCC)C(F)(F)F (stereo unspecified) | -7.27%
CC1(C)CC(=O)C(/C=N/n2cnc3ccccc3c2=O)=C(O)C1 | 11.3%

SMILES | inhibition
Cc1ccc(CNC(=O)CN(CCc2ccccc2)S(C)(=O)=O)cc1 | 1.36%
Cc1ccc(C(=O)Nc2nc(=O)n(C(=O)c3ccccc3C)s2)cc1 | 4.83%
CC(C)NS(=O)(=O)c1ccc(CCC(=O)NCc2cccnc2)cc1 | 3.94%
Cc1cccc(Nc2nc(N)nc(CN3CCN(C)CC3)n2)c1 | 9.59%
CCN(CC)C(C(=O)NC1CCCCC1)c1ccc(C)cc1 (stereo unspecified) | -1.29%
Cc1c(C(=O)OCc2ccccc2)[nH]c2c1C(=O)CC(c1ccco1)C2 (stereo unspecified) | 6.2%
N#Cc1nc(-c2ccc(F)cc2)oc1NCCN1CCOCC1 | 3.45%
O=C(CN1C(=O)S/C(=C\c2ccccc2)C1=O)NNC(=O)c1ccccc1O | 6.38%
Fc1cccc(/C=N/Nc2ncnc3nc[nH]c23)c1 | 17.8%
Cc1cccc(N(CC(=O)NC2CCCC2)C(=O)CS(=O)CC(=O)Nc2ccc3c(c2)OCO3)c1 (stereo unspecified) | 1.66%
Cc1cc(NC(=O)c2ccc(N3CCCC3)c([N+](=O)[O-])c2)no1 | -2.39%
N=c1c(C(=O)NCc2ccc(F)cc2)cc2c(=O)n3ccccc3nc2n1CCCN1CCOCC1 | 5.69%
Cc1cnc(NC(=O)CSc2nnc(-c3ccncc3)n2C2CCCCC2)s1 | 4.18%
COC(=O)C1=C(N)Oc2cc(C)n(C)c(=O)c2C1c1ccc(Cl)cc1 (stereo unspecified) | -1.12%
C=CCN(CC=C)S(=O)(=O)c1ccc(NC(=S)NC(=O)/C=C/c2ccccc2)cc1 | 9.4%
Cc1cc(/C=C2/C(=N)N3C(=NC2=O)SN=C3S(C)(=O)=O)c(C)n1-c1ccccc1F | 8.82%
Cc1cccc(N2CCN(C(=O)CC(NC(=O)c3ccccc3)c3ccccc3)CC2C)c1 (stereo unspecified) | -5.51%
CC(=O)Oc1cc2oc(=O)c3c(c2cc1Cl)CCC3 | 38.1%
CCC(C)NC(=O)CSc1nc(-c2cccs2)cc(C(F)(F)F)n1 (stereo unspecified) | 18.3%
CSc1cccc(-n2cc(-c3ccc4c(c3)OCO4)[nH]c2=O)c1 | 25.8% (active)
CCc1[nH]c(=O)c(C#N)c2c1CSC(C)(C)C2 | 10.3%
Cc1ccc(NC(=O)COC(=O)CNC(=O)c2ccc(C)s2)cc1 | 5.25%
Cc1cccc(C)c1NC(=O)CCCSc1nc2ccccc2s1 | -3.68%
O=P(Cc1cc(Br)cc(Br)c1OCCO)(c1ccccc1)c1ccccc1 | 5.71%

SMILES | inhibition
COCCCN1C(=O)c2[nH]nc(-c3cc(C)cc(C)c3O)c2C1c1ccc(O)c(OC)c1 (stereo unspecified) | 6.71%
O=C1OC(c2cccs2)=N/C1=C\c1ccc(-c2cccc(Cl)c2)o1 | 24.5% (active)
CC(C)NC(=O)CSc1nnc(-c2ccc(F)cc2)c2ccccc12 | 0.8%
CCOC(=O)c1ccc(NC(=O)CSc2ncccn2)cc1 | 25.8% (active)
CCCN(Cc1ccccc1)C(=S)Nc1ccc(C(C)=O)cc1 | 0.74%
Cc1ccc2c(CN3C(=O)NC4(CCCCC4)C3=O)cc(=O)oc2c1C | 8.97%
O=C(NCc1ccco1)C1CCCN(S(=O)(=O)c2cccc3nsnc23)C1 (stereo unspecified) | 5.11%
CCN(CC)CC(=O)Nc1cccc2c1C(=O)c1ccccc1C2=O | 5.73%
CCSc1nnc2c(n1)OC1(CCCC1)Nc1ccccc1-2 | 12.5%
CCOC(=O)c1ccc(Nc2nnc(C)c3ccccc23)cc1 | 6.41%
N#Cc1c(-c2ccccc2)c(C#N)c2nc3ccccc3n2c1N | 3.17%
COc1ccccc1NC1=NC(C)(C)N=C(N)N1 | 0.34%
O=C1NC(=S)N/C1=C/c1cccc([N+](=O)[O-])c1 | 1.79%
COc1ccc(C2=NN(c3ccccc3)C(=O)/C2=C\c2ccc(O)c(OC)c2)cc1 | 8.38%
COc1ccc(Nc2nc3ccccc3nc2NS(=O)(=O)c2cccs2)cc1 | 10.1%
COc1ccccc1-c1c(NC(=O)c2ccco2)n(C)c2ccccc2c1=O | 5.76%
NC(=O)Cn1nc(C(F)(F)F)c2c1CCCC2 | 10.1%
CCCCCCCCCc1nc2sc3c(c2c(=O)n1NC(=O)c1ccccc1[N+](=O)[O-])CC(C)(C)OC3 | -2.36%
O=C(Nn1c(Cc2ccccc2)nc2ccccc2c1=O)c1c(O)c2cccc3c2n(c1=O)CCC3 | -0.5%
Cc1ccc(NCc2nnc(SCC(=O)Nc3ncc(C)s3)n2CC2CCCO2)c(C)c1 (stereo unspecified) | 0.09%
CCCNc1ncccc1C(N)=O | -1.06%
CC(=O)Nc1ccc(-c2csc(N/N=C(/C)c3ccccc3)n2)cc1 | 11.9%
Cc1ccc(Cc2cc(C)n[nH]c2=O)cc1 | 9.53%
O=C(Nc1ccc2c(c1)OCO2)C1CCN(S(=O)(=O)c2cccs2)CC1 | 3.56%

SMILES | inhibition
C=CCn1c(=O)/c(=C/c2ccc(Cl)cc2)s/c1=C(/C#N)c1nnc2n1CCCCC2 | 21.5%
COc1ccc(NS(=O)(=O)c2cc(NC(=O)c3ccccc3F)ccc2N2CCCC2)cc1 | 3.17%
CCCc1ccc(-c2cc(NC(=O)CSc3n[nH]c(N)n3)n(-c3ccccc3)n2)cc1 | -9.14%
O=C1C(C=Nc2ccccc2O)=C(O)c2ccccc21 | 20.6%
CC(=O)NCc1cc(-c2nn(C)c(=O)c3ccccc23)ccc1C | 12.1%
CN(Cc1c(F)cccc1Cl)c1ccc(S(=O)(=O)N2CCOCC2)cn1 | -2.07%
O=C(Nc1ccc2c(c1)OCCO2)C1CCN(S(=O)(=O)c2ccc3c(c2)OCCO3)CC1 | 9.64%
O=c1c(-c2nc3ccccc3s2)cccn1Cc1ccccc1 | 25.6% (active)
CCCOC(=O)Nc1nc2ccccc2o1 | -8.89%
COc1ccc(N=C2SC(CC(=O)Nc3ccc(F)cc3)C(=O)N2Cc2ccco2)cc1 (stereo unspecified) | 5.55%
O=C(Nc1ccccc1N1CCCC1)c1cccc(Cl)c1Cl | 5.02%
O=S(=O)(c1ccc(Cl)cc1)N(CCCN1CCOCC1)Cc1cccs1 | 2.6%
CCC(=O)N/C(N)=N/c1nc(C)c2cc(C)c(C)cc2n1 | 7.6%
Cc1onc(-c2c(Cl)cccc2Cl)c1COC(=O)c1ccc(Cl)cc1 | 0.11%
Cn1c(CNC(=O)c2ccccc2)nnc1SCC(=O)Nc1nccs1 | 0.84%
Cn1c(SCC(=O)N2CCOCC2)nnc1-c1cccc(NC(=O)c2ccccc2F)c1 | 25.4% (active)
C=CCn1c(Cn2nnc3ccccc32)nnc1SCC(=O)N/N=C/c1cc(Br)cc(OC)c1O | 46.2% (active)
COCCCNC(=O)c1cc2c(=O)n3cccc(C)c3nc2n(C(C)C)c1=N | 21.8%
CCc1nnc(NC(=O)CSc2nnc(CNc3cccc(C)c3)n2-c2ccccc2)s1 | 0.64%
CC1CCCCN1Cc1c(O)ccc2c(=O)c(-c3nc4ccccc4s3)c(N)oc12 (stereo unspecified) | 17.1%
CCOc1ccccc1C(=O)Nc1nnc(SCC(=O)N2CCOCC2)s1 | 2.46%
CCOC(=O)N1CCN(C(=O)COc2cc(=O)n(CC)c3ccccc23)CC1 | 3.47%
COc1cc(/C=N/Nc2nc3ccccc3s2)cc([N+](=O)[O-])c1O | 32.1%
COc1cccc(/C=C2\SC(N)=NC2=O)c1OS(=O)(=O)c1ccccc1 | 12.7%
